Test results from PubChem BioAssay (NCATS).
Results filed as inconclusive are left out. Calls of active or inactive are those of the source. Unless noted, calls come from the whole dose curve; as a rule, active = well fitted curve in the direction sought with a large enough effect; inconclusive = small, poorly fitted or top-dose-only effect, or another doubt; inactive = no such curve, though single readings can be large; an effect the other way counts as inactive or inconclusive.

Key:
[1] = biological target: Aldehyde dehydrogenase, mitochondrial (Homo sapiens) (UniProt P05091); assay: qHTS for Inhibitors of the Aldehyde Dehydrogenase Family (ALDH2) Confirmatory screens (AID 2061303; active = well fitted inhibition curve with a large enough effect; title and protocol of this record describe different tests; note: nearly all actives have a fitted effect of over 45% in size; note: potency is the fitted concentration of half-maximal effect); details: ALDH inhibition qHTS; series mostly up to 45.4 µM
[2] = qHTS for Inhibitors of the Aldehyde Dehydrogenase Family (ALDH1A2, ALDH1A3, ALDH2, ALDH3A1) (AID 2061307); details: ALDH inhibition qHTS; series mostly up to 50.3 µM; note: nearly all actives have a fitted effect of over 50% in size; for Potency: test system not described further here; potency is the fitted concentration of half-maximal effect
[3] = biological target: Aldehyde dehydrogenase, mitochondrial (Homo sapiens) (UniProt P05091); assay: qHTS for Inhibitors of the Aldehyde Dehydrogenase Family (ALDH2) Primary screen (AID 2061308); details: ALDH2 enzyme inhibition qHTS, 1536-well; series mostly up to 56 µM; note: nearly all actives have a fitted effect of over 55% in size; note: potency is the fitted concentration of half-maximal effect
[4] = biological target: Retinaldehyde dehydrogenase 3 (Homo sapiens) (UniProt P47895); assay: qHTS for Inhibitors of the Aldehyde Dehydrogenase Family (ALDH1A3) Confirmatory screens (AID 2061311); details: ALDH inhibition qHTS; series mostly up to 46 µM; note: nearly all actives have a fitted effect of over 60% in size; note: potency is the fitted concentration of half-maximal effect
[5] = biological target: Aldehyde dehydrogenase 1A1 (Homo sapiens) (UniProt P00352); assay: qHTS for Inhibitors of the Aldehyde Dehydrogenase Family (ALDH1A1) Confirmatory screens (AID 2061316); details: ALDH inhibition qHTS; series mostly up to 47.3 µM; note: nearly all actives have a fitted effect of over 65% in size; note: potency is the fitted concentration of half-maximal effect
[6] = biological target: Retinal dehydrogenase 2 (Homo sapiens) (UniProt O94788); assay: qHTS for Inhibitors of the Aldehyde Dehydrogenase Family (ALDH1A2) Confirmation screens (AID 2061314); details: ALDH1A2 enzyme inhibition qHTS confirmation; series mostly up to 45.9 µM; note: nearly all actives have a fitted effect of over 65% in size; note: potency is the fitted concentration of half-maximal effect
[7] = biological target: Retinaldehyde dehydrogenase 3 (Homo sapiens) (UniProt P47895); assay: qHTS for Inhibitors of the Aldehyde Dehydrogenase Family (ALDH1A3) Primary screen (AID 2061315); details: ALDH inhibition qHTS; series mostly up to 56 µM;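 note: plate controls were DMSO vehicle for no effect and reference inhibitor for full effect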
[8] = biological target: Retinaldehyde dehydrogenase 3 (Homo sapiens) (UniProt P47895); assay: qHTS for Inhibitors of the Aldehyde Dehydrogenase Family (ALDH1A3) Validation screen (AID 2061312); details: ALDH1A3 enzyme inhibition qHTS validation, fluorescence; series mostly up to 84.7 µM; note: nearly all actives have a fitted effect of over 45% in size; note: potency is the fitted concentration of half-maximal effect
[9] = BET inhibitor-based combinations targeting novel dependencies in MECOM-rearranged (r) AML: AML-194 cell line (AID 2202237; note: nearly all actives have a fitted effect of over 40% in size; note: potency is the fitted concentration of half-maximal effect); details: AML-194 (MECOM-r AML) viability, CellTiter-Glo, 48 h; series mostly up to 46 µM
Procedure, shortened: (§1)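 Readout: CellTiter-Glo luminescence. Exposure: 48 h, 11 concentrations, 500 cells/well. Metric: AUC and within-line Z-AUC after DMSO/empty-well normalization.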

[10] = BET inhibitor-based combinations targeting novel dependencies in MECOM-rearranged (r) AML: SET-2 cell line (AID 2202231); details: SET-2 AML cells viability, CellTiter-Glo luminescence, 48 h; viability: stronger effect = lower value, concentration not given here; note: nearly all actives have a fitted effect of over 35% in size; note: potency is the fitted concentration of half-maximal effect;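 for viability: plate controls were DMSO treated cells for no effect and wells without cells for full effect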
Procedure, shortened: as §1

[11] = BET inhibitor-based combinations targeting novel dependencies in MECOM-rearranged (r) AML: OCI-AML3 cell line (AID 2202232); details: CellTiter-Glo luminescence, 48 h; Potency: OCI-AML3 viability; series mostly up to 46 µM;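 note: plate controls were DMSO vehicle wells for no effect and wells without cells for full effect; nearly all actives have a fitted effect of over 35% in size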
Procedure, shortened: as §1

[12] = BET inhibitor-based combinations targeting novel dependencies in MECOM-rearranged (r) AML: UCSD-AML1 cell line (AID 2202235); details: UCSD-AML1 AML cells viability, CellTiter-Glo, 48 h; series mostly up to 46 µM;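 note: plate controls were DMSO vehicle wells for no effect and blank wells for full effect; nearly all actives have a fitted effect of over 40% in size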
Procedure, shortened: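 Seeding density was 500 cells/well, and drug exposure lasted 48 hr under standard culture conditions. Read-out used CellTiter-Glo reagent with a 15 min room-temperature incubation before luminescence measurement; AUC and Z-AUC summarize the normalized responses.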

[13] = BET inhibitor-based combinations targeting novel dependencies in MECOM-rearranged (r) AML: AML-191 cell line (AID 2202236; note: nearly all actives have a fitted effect of over 35% in size; note: potency is the fitted concentration of half-maximal effect); details: AML-191 viability, CellTiter-Glo luminescence, 48 h; series mostly up to 46 µM
Procedure, shortened: as §1

O=C1c2ccccc2NC(c2ccc(Br)o2)N1O (stereo unspecified)
active: Potency [1] 5.04 µM | Potency [2] 10.1 µM | Potency [3] 1.41 µM | Potency [4] 7.12 µM | Potency [5] 1.79 µM

O=C(Cc1ccc(Cl)c(Cl)c1)Nc1ccc(S(=O)(=O)O)cc1
inactive: Potency [1] | Potency [2] | Potency [3] | Potency [6] | Potency [7] | Potency [5]

O=[N+]([O-])c1ccccc1CSc1nc2ncc(Br)cc2[nH]1
active: Potency [5] 12.7 µM
inactive: Potency [1] | Potency [2] | Potency [3] | Potency [6] | Potency [7]

COc1cccc(CCC(=O)NCCc2nc3ccccc3n2CCOc2ccc(C)cc2)c1
inactive: Potency [1] | Potency [2] | Potency [3] | Potency [6] | Potency [7]
active: Potency [5] 6.34 µM

CC1(C)S[C@@H]2[C@H](NC(=O)[C@H](NC(=O)N3CCN(S(C)(=O)=O)C3=O)c3ccccc3)C(=O)N2[C@H]1C(=O)O
inactive: Potency [1] | Potency [2] | Potency [3] | Potency [8] | Potency [6] | Potency [7] | Potency [5]

Cc1cc(=O)oc2c(C=O)c(O)ccc12
inactive: Potency [1] | Potency [2] | Potency [3]
active: Potency [4] 12.7 µM | Potency [5] 8.96 µM

CCN(CC)CCOc1ccc(/C(=C(\Cl)c2ccccc2)c2ccccc2)cc1
inactive: Potency [1] | Potency [2] | Potency [3] | Potency [8] | Potency [6] | Potency [7] | Potency [5]
active: Potency [9] 23.5 µM

COc1ccc(CN(Cc2ccccc2)C(=O)c2ccccc2O)cc1
inactive: Potency [1] | Potency [2] | Potency [3] | Potency [6] | Potency [7]

O=C1c2ccccc2C(=O)N1Cc1cccnc1
inactive: Potency [1] | Potency [2] | Potency [3] | Potency [6] | Potency [7] | Potency [5]

CC(C)(Cc1ccccc1)NCC(O)c1ccc(O)c(NS(C)(=O)=O)c1 (stereo unspecified)
inactive: Potency [1] | Potency [2] | Potency [3] | Potency [8] | Potency [6] | Potency [5]

CCc1c(C)sc(NC(=O)C2CCCCC2C(=O)O)c1C(N)=O (stereo unspecified)
inactive: Potency [1] | Potency [2] | Potency [3] | Potency [6] | Potency [7]

Fc1cc(Nc2nc(-c3ccncc3)nc3ccccc23)ccc1N1CCNCC1
inactive: Potency [1] | Potency [2] | Potency [3] | Potency [6] | Potency [7]

O=C1CC(c2ccccc2)Cc2[nH]c(=O)c(-c3nc(-c4ccc(F)cc4)cs3)cc21 (stereo unspecified)
inactive: Potency [1] | Potency [2] | Potency [3] | Potency [6] | Potency [7]

O=S1(=O)N=C(Oc2ccccc2F)c2ccccc21
inactive: Potency [1] | Potency [2] | Potency [3] | Potency [6] | Potency [7]

O=C(O)c1ccc(-n2cccc2/C=C2\SC(=O)N(Cc3ccccc3Cl)C2=O)cc1
active: Potency [2] 7.12 µM | Potency [6] 5.65 µM
inactive: Potency [1] | Potency [3] | Potency [7]

CCCCNc1nc(C#N)nc(Nc2ccccc2)n1
inactive: Potency [3] | Potency [6] | Potency [7]
active: Potency [1] 2.51 µM | Potency [2] 0.501 µM

NC(=O)C[C@H](N)C(=O)Nc1ccc(Cl)cc1C(=O)c1ccc[nH]1
inactive: Potency [1] | Potency [2] | Potency [3] | Potency [6] | Potency [7] | Potency [5]

O=C(CCCc1ccc2cccnc2n1)NCc1cc(-c2ccc(F)c(C(F)(F)F)c2)no1
inactive: viability [10] 106% | Potency [11] | Potency [12] | Potency [13] | Potency [9]

CC(C)N1CCc2c(sc(NC(=O)C(F)(F)F)c2-c2nc3ccccc3s2)C1
active: Potency [1] 11.3 µM | Potency [2] 8.96 µM | Potency [3] 31.6 µM | Potency [5] 5.65 µM

CC(=O)Nc1sc2c(c1-c1ccc(C(F)(F)F)cc1)CCNC2
inactive: Potency [1] | Potency [2] | Potency [3] | Potency [7] | Potency [5]

O=S(=O)(Nc1cc(O)cc2cccnc12)c1ccc(Br)s1
active: Potency [6] 0.634 µM
inactive: Potency [1] | Potency [2] | Potency [4]

Cc1cc(F)ccc1[C@H]1C[C@@H](N2CCN3C(=O)CC[C@H]3C2)CCN1C(=O)N(C)[C@H](C)c1cc(C(F)(F)F)cc(C(F)(F)F)c1
inactive: Potency [1] | Potency [2] | Potency [4] | Potency [6] | Potency [7] | Potency [5]
active: Potency [8] 7.94 µM

N#Cc1c(-c2ccc(O)cc2)no[n+]1[O-]
inactive: Potency [1] | Potency [3] | Potency [7]
active: Potency [2] 12.7 µM

O=C(C1CCN(Cc2ccccc2-c2ccccc2F)CC1)N1CCC(Cc2ccccc2)CC1
inactive: Potency [2] | Potency [4] | Potency [6]
active: Potency [1] 3.16 µM

CNC(=O)c1cc(Oc2ccc3nc(N[C@@H]4CCCC[C@H]4O)sc3c2)ccn1
active: Potency [2] 10.1 µM | Potency [10] 20.9 µM | Potency [13] 14.8 µM
inactive: Potency [1] | Potency [3] | Potency [7] | Potency [12] | Potency [9]

COc1ccc(-c2cncc(NC(=O)c3cccs3)c2)cc1OC
inactive: Potency [1] | Potency [2] | Potency [3] | Potency [5]
